Measurements as given in PubChem BioAssay AID540308 (The Scripps Research Institute Molecular Screening Center, 2011).
The whole screen tested about 360,000 compounds, of which about 3,500 (0.97%) were called active. For the sample, actives were picked, then their nearest neighbours and some compounds at random. Unmarked numbers belong to inactive results.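 The calls were made as follows: active = activation above a per-plate cutoff, the mean activation of sample wells on that plate plus 3 SD (cut at about 8% in these data); inactive = the rest.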

Target: Melanocortin receptor 4 (Homo sapiens) (UniProt P32245)
Assay: activators of MC4R beta-arrestin recruitment – cell-based, luminescence, agonist arm of biased-ligand search, primary screen (AID 540308)
Details: U2OS MC4R beta-arrestin complementation, at 8.9 µM, active compounds read high, percent of melanotan II response, DMSO zero

Sequence of Melanocortin receptor 4 (Homo sapiens) (P32245 whole entry, looked up): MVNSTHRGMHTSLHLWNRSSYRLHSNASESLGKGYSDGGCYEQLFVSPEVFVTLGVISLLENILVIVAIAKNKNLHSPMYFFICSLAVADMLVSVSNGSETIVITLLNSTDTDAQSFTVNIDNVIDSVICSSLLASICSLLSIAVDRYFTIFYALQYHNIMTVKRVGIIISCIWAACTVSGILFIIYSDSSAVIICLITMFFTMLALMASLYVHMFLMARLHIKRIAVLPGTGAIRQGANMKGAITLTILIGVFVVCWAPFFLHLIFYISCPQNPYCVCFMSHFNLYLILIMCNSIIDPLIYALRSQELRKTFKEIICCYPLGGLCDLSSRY

First: COc1cccc(-n2c(SCC(=O)NC3CCCCC3)nc3n[nH]c(C)c3c2=N)c1
Second: CCCCNC(=O)CSc1nc2n[nH]c(C)c2c(=N)n1-c1cccc(Cl)c1C
The activation of the first is higher: -1.4% for the first, -1.55% for the second.

Going from `COc1ccc(CNC(=O)c2ccc(-c3cccnc3)c3ccoc23)cc1OC` to `COc1cccc(CNC(=O)c2cccnc2Sc2ccc(Cl)cc2)c1`, the activation falls from 1.26% to 0.85%.

First: CCCNC(=O)c1cc(C2CCCN(C(=O)c3ccc4c(c3)CCO4)C2)on1 (configuration not stated)
Second: O=C(c1cc(C2CCCCN2S(=O)(=O)c2ccccc2)on1)N1CCOCC1 (configuration not stated)
The activation of the first is lower: -0.64% for the first, 0.01% for the second.

First: COc1ccc(C(=O)n2nc(C)c(Br)c2C)cc1OC
Second: COc1ccc(C(=O)n2nc(-c3ccc(Cl)cc3)nc2N)cc1OC
The activation of the first is higher: 1.71% for the first, 0.74% for the second.

Going from `CC(=O)c1ccc(N2CCN(C(=O)CCNC(=O)Cn3ccc4ccccc4c3=O)CC2)cc1` to `COc1ccccc1N1CCN(C(=O)C(=O)N/N=C/c2ccccc2F)CC1`, the activation falls from 2.35% to -3.16%.

Going from `CCOC(=O)C1CCCN(C(=O)c2cccc3ccccc23)CC1` (configuration not stated) to `CCOC(=O)C1CCCN(C(=O)c2ccc(N(C)C)cc2)CC1` (configuration not stated), the activation rises from -0.59% to -0.51%.

First: O=C(CCC(=O)Nc1ccccc1)N/N=C/c1ccccc1F
Second: O=C(Nc1ccccc1)c1ccccc1Br
The activation of the first is lower: -0.29% for the first, 0.3% for the second.

Going from `CCCNC(=O)C1(C)CCN1C(=O)C1(c2ccccc2)CC1` (configuration not stated) to `CCCNC(=O)C1(C)CCN1C(=O)Cc1ccc(-c2ccccc2)cc1` (configuration not stated), the activation falls from 1.14% to -0.78%.

Going from `O=C(COc1ccc(S(=O)(=O)N2CCCC2)cc1[N+](=O)[O-])N1CCCCC1` to `CCOC(=O)c1c(NC(=O)C2CCN(S(=O)(=O)c3ccc(Cl)cc3)CC2)sc2c1CCCC2`, the activation rises from -1.25% to 2.72%.

Compared with `Cc1ccc(S(=O)(=O)N2CCC(C(=O)OCC(=O)N(C)c3ccccc3)CC2)cc1C`, `Cc1ccc(S(=O)(=O)N(C)CC(=O)OCC(=O)Nc2ccccc2)cc1` is higher in activation: -3.84% for the first, -2.23% for the second.

Compared with `CCc1nc2ccc(C(=O)NC3CCN(Cc4ccccc4)CC3)cn2c1N(CC)CCOC`, `CCc1nc2ccc(C(=O)NC3CCN(Cc4ccccc4)CC3)cn2c1N(C)CCN1CCOCC1` is lower in activation: 4.51% for the first, -0.77% for the second.

First: CCOc1cc(NC(=O)Nc2ccccc2)c(OCC)cc1NC(=O)CC
Second: Cc1ccc(F)c(NC(=O)CCOc2ccccc2C)c1
The activation of the first is higher: 0.85% for the first, -0.86% for the second.

Going from `CC(=O)Nc1cccc(-c2ccnc3c2CC(C)(C(=O)NCc2ccco2)O3)c1` (configuration not stated) to `CC(=O)Nc1cccc(-c2ccnc3c2CC(C)(C(=O)NCc2ccccc2)O3)c1` (configuration not stated), the activation falls from 0.36% to -1.6%.

Compared with `Cn1c(-c2ccc(F)cc2)cnc1SCC(=O)NCc1ccco1`, `O=C(CSc1nc2ccccc2c(=O)n1Cc1ccc(F)cc1)NCC1CCCO1` (configuration not stated) is higher in activation: -1.34% for the first, -0.86% for the second.

Compared with `CC=CCn1c(SCCCc2ccccc2)nc2c1c(=O)[nH]c(=O)n2C`, `Cc1cc2c(=O)n(C)c(SCC(=O)c3cc4ccccc4o3)nc2s1` is lower in activation: 1.64% for the first, -0.92% for the second.

First: Cc1ccc(CNC(=O)Nc2nnc([C@H]3C[C@H](O)[C@@H](CO)O3)s2)cc1
Second: O=C(Nc1cccc2cccnc12)c1ccc2sc([C@H]3C[C@H](O)[C@@H](CO)O3)nc2c1
The activation of the first is lower: -0.78% for the first, 0.55% for the second.

Going from `OCCN1CCN(c2ncnc3c2ncn3[C@H]2CN(Cc3ccco3)C[C@@H](CO)O2)CC1` to `CCN(CC)c1ncnc2c1ncn2[C@H]1CN(Cc2cccs2)C[C@@H](CO)O1`, the activation rises from -0.69% to 0.8%.

Going from `CC(C)c1ccc(Nc2nnc(SCC(=O)c3nnc(-c4ccccc4)o3)s2)cc1` to `CCN(C(=O)CSc1nnc(-c2ccncc2)o1)c1ccccc1`, the activation rises from -0.71% to 0.57%.

First: CC1(C(=O)NS(=O)(=O)C2CC2)CCCN(C(=O)CSc2ccccc2)C1 (configuration not stated)
Second: CCNC(=O)C1(C)CCCN(C(=O)c2ccc3ccccc3n2)C1 (configuration not stated)
The activation of the first is higher: 0.3% for the first, -0.3% for the second.

Compared with `OC[C@@H]1CN(Cc2cccs2)C[C@H](n2cnc3c(Nc4ccccc4)ncnc32)O1`, `C/C(=N\NC(=O)CSc1nc2ccccc2c(=O)n1-c1ccccc1C)c1cccs1` is lower in activation: 0.44% for the first, -1.88% for the second.

Going from `O=C(CN1CCCC1)Nc1sc2c(c1C(=O)Nc1ccccc1)CCCC2` to `O=C(CCN1CCCCC1)N=Nc1c(O)[nH]c2ccccc12`, the activation rises from -3.19% to -1.11%.

First: O=C(Nc1ccc(Cl)c(C(F)(F)F)c1)C1Cc2c(-c3ccccc3Oc3ccccc3)ccnc2O1 (configuration not stated)
Second: COc1ccc(NC(=O)C2(C)Cc3c(-c4ccc(C(N)=O)cc4)ccnc3O2)cc1 (configuration not stated)
The activation of the first is lower: -1.84% for the first, 0.47% for the second.

First: CCCCN(C=O)c1c(CC)nc2c(OCc3ccccc3C(=O)OC)cccn12
Second: COc1ccc(/C=C2/SC(=O)N(CCCCCC(=O)Nc3ccccc3C(=O)O)C2=S)cc1
The activation of the first is higher: 0.49% for the first, -0.47% for the second.

Going from `C/C(=N\OCC(=O)Nc1ccc(Br)cc1)c1cccs1` to `O=C(COC(=O)CNC(=O)c1ccco1)Nc1ccc(F)cc1`, the activation rises from -4.16% to -0.58%.

First: N/C(=N\OC(=O)Cc1ccccc1[N+](=O)[O-])c1ccc(Br)cc1
Second: N/C(=N\OC(=O)c1ccc2c(c1)OCO2)c1ccc(Br)cc1
The activation of the first is lower: -1.47% for the first, 0.57% for the second.

Compared with `CCC(=O)N1CCCC1(C)C(=O)Nc1ccc2c(c1)CCN2C(C)=O` (configuration not stated), `CC1(C(=O)Nc2cccc3c2CCCC3)CCN1C(=O)CCc1ccc(Cl)cc1Cl` (configuration not stated) is higher in activation: -1.65% for the first, 1.71% for the second.

Going from `CCOc1ccc(NC(=O)COc2ccc(C(=O)N3CCC(C(N)=O)CC3)cc2OC)cc1` to `COc1cc(C2C3=C(CCCC3=O)OC3=C2C(=O)CCC3)ccc1OCC(=O)Nc1ccccc1`, the activation rises from -1.74% to -1.3%.

Going from `COC(=O)c1cc(OCC(=O)NC2CCCc3ccccc32)cc(C(=O)OC)c1` (configuration not stated) to `Cc1ccccc1OCC(=O)Nc1nc(C)c(C(=O)N(C)C)s1`, the activation falls from -1.2% to -2.42%.

Going from `Cc1ccc(CN2C(=O)CCC2C(=O)NCCCN2CCCCC2C)cc1` (configuration not stated) to `COCCNC(=O)C1(C)CCCN(Cc2cccc(F)c2)C1` (configuration not stated), the activation falls from -0.33% to -0.59%.

Going from `CCCn1c(C)cc(/C=C(\C#N)C(=O)OCC(=O)Nc2cc(OC)c(OC)c(OC)c2)c1C` to `O=C(COC(=O)c1ccc[nH]c1=O)Nc1ccc2c(c1)OC(F)(F)O2`, the activation falls from 1.33% to -2.05%.

Compared with `O=C(NCc1cccnc1)c1cccnc1Sc1ccc(Cl)cc1`, `COCOc1cccc(CN2CCC(C)(Oc3ccc(SC)cc3)C2)c1` (configuration not stated) is lower in activation: 1.65% for the first, 0.12% for the second.

First: CCCS(=O)(=O)NC(=O)C1(C)CCN(C(=O)c2sccc2C)C1 (configuration not stated)
Second: Cc1nc(C(F)(F)F)ccc1C(=O)N1CCC1(C)C(=O)NS(=O)(=O)c1ccccc1Cl (configuration not stated)
The activation of the first is higher: -0.75% for the first, -1.94% for the second.

Compared with `COC(=O)CSc1nnc(-c2cccnc2)o1`, `Nc1cccc(-c2cncc(N3CCN(Cc4ccccn4)CC3)n2)c1` is higher in activation: -1.17% for the first, -0.96% for the second.

Going from `COCCCNc1ccn2nc(-c3ccc(CC(C)C)cc3)cc2n1` to `COc1cccc(/C=C2\SC(=S)N(CCCC(=O)N3CCOCC3)C2=O)c1`, the activation falls from 1.85% to -0.8%.

First: CC(c1ccco1)N(C(=O)Nc1ccccc1)C1CCCCC1 (configuration not stated)
Second: Cc1[nH]c2ccccc2c1C(=O)COC(=O)c1c(-c2ccccc2)noc1C
The activation of the first is lower: -3.36% for the first, -0.48% for the second.

First: O=C(CN1C(=O)/C(=C\c2ccccc2F)SC1=S)Nc1nc2ccccc2s1
Second: CC(C(=O)Nc1ccc(O)c(C(=O)O)c1)N1C(=O)/C(=C/c2cccs2)SC1=S (configuration not stated)
The activation of the first is higher: 0.77% for the first, -1.84% for the second.

`Cc1ccc(-n2c(SCC(=O)NCCC3=CCCCC3)nc3n[nH]c(C)c3c2=N)cc1Cl` was tested, and the activation was 18.2% (active).
For `COc1ccc(C(=O)n2nc(-c3ccc(C)cc3)nc2N)cc1OC`, the activation was 15.4% (active).
`Fc1ccccc1/C=N/Nc1cc(N2CCCCC2)ncn1` was tested, and the activation was 12.1% (active).
In the case of `COc1ccc(S(=O)(=O)N2CCC(C(=O)OCC(=O)c3ccccc3)CC2)cc1[N+](=O)[O-]`, the activation is reported as 31.7% (active).
In the case of `Cc1ccc(NC(=O)Nc2ccccc2)c(Br)c1`, the activation is reported as 21.9% (active).
For `O=C(CCCn1c(SCC(=O)c2ccc(F)cc2)nc2ccccc2c1=O)NCc1ccco1`, the activation was 29.6% (active).
For `Cc1ccc(Nc2nnc(SCC(=O)c3cc4ccccc4o3)s2)cc1C`, the activation was 11% (active).
In the case of `O=C(Nc1sc2c(c1-c1nc3ccccc3[nH]1)CCCC2)C1CC1`, the activation is reported as 14.1% (active).
With `C/C(=N\NC(=O)COc1c(C)cccc1C)c1cccs1` the activation was 12.1% (active).
`N/C(=N\OC(=O)N1c2ccccc2Sc2ccccc21)c1ccc(Br)cc1` was tested, and the activation was 8.26% (active).
For `CCOc1ccc(NC(=O)COc2ccc(C(=O)NC3CCCc4ccccc43)cc2OC)cc1` (configuration not stated), the activation was 9.26% (active).
`CC(=O)c1sc(NC(=O)CCCOc2ccccc2C)nc1C` was tested, and the activation was 9.6% (active).
For `CCOC(=O)/C(C#N)=C/c1ccc(OCC(=O)Nc2ccccc2)c(OC)c1`, the activation was 8.67% (active).
With `O=C(NC1CCCCCC1)c1cccnc1Sc1ccc(Cl)cc1` the activation was 10.7% (active).
For `Cc1cccc(C)c1OC(=O)CSc1nnc(-c2ccccc2)o1`, the activation was 15.5% (active).
`Cc1ccc(NC(=O)NC(=O)N(C2CCCCC2)S(=O)(=O)c2ccccc2)cc1` was tested, and the activation was 9.21% (active).
In the case of `Cc1c(-c2ccccc2)n[nH]c1C(=O)N=Nc1c(O)[nH]c2ccccc12`, the activation is reported as 17.7% (active).
In the case of `O=C(COC(=O)c1ccccc1NC(=O)c1ccco1)Nc1ccc2c(c1)OC(F)(F)O2`, the activation is reported as 10.1% (active).
For `O=C(CCCN1C(=O)/C(=C/c2cccs2)SC1=S)Nc1ccc(O)cc1`, the activation was 20.4% (active).
`O=C(CCCN1C(=O)/C(=C\c2ccco2)SC1=S)Nc1cccc2ccccc12` was tested, and the activation was 13.9% (active).
